Source: PubChem BioAssay (NCATS)
Where “and” joins values, the source holds several entries; their conditions need not be identical. Equal values may be shown once. Records with an inconclusive call do not appear. Calls of active or inactive are those of the source. Unless noted, the call rests on the fitted dose curve; in most records, active means well fitted curve in the direction sought with a large enough effect; inconclusive means small, poorly fitted or top-dose-only effect, or another doubt; inactive means no such curve, though single readings can be large; an effect the other way counts as inactive or inconclusive.

Tests used:
[1] = AP1 Signaling Pathway (AID 357; active means well fitted curve in either direction with a large enough effect, not every such curve was filed as active;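 further: ME-180 reporter cells stimulated with EGF at its EC50 level; on the % scale 0 is the no-effect control and ±100 the full control effect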); settings: ME-180 AP-1-bla reporter, EGF-induced, beta-lactamase ratio, 5 h
Procedure, shortened: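 In this screen, ME-180 cells in Opti-MEM with 0.5% dialyzed FBS received EC50 EGF and compound titrations for 5 h. AP-1 reporter beta-lactamase was detected via CCF4 ratio, giving AC50 for positive and negative modulators.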

[2] = target: Cytochrome P450 1A2 (Homo sapiens) (UniProt P05177); experiment: p450-cyp1a2 (AID 410; calls by dose curve; further: potency means the concentration at half of the fitted maximal effect;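 on activity change, negative = inhibition: -100% = full effect of reference inhibitor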)
Sequence of Cytochrome P450 1A2 (Homo sapiens) (P05177 whole entry, looked up): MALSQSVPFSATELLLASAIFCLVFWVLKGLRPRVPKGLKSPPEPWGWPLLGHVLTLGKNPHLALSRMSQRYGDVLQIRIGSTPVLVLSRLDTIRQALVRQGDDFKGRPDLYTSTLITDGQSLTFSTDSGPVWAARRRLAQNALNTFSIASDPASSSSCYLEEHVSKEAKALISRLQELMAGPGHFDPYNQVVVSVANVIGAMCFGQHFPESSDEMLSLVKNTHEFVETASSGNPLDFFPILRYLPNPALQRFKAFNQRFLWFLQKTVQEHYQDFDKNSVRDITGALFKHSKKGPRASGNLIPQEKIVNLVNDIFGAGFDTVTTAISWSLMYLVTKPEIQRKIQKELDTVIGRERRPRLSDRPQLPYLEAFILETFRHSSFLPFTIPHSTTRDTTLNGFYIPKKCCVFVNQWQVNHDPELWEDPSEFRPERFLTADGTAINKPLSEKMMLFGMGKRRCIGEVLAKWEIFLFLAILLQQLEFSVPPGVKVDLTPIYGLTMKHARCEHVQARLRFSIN
Procedure, shortened: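 Inhibition was calculated relative to 57 uM furafylline (full inhibition). The reaction used human CYP1A2 at 20nM with Luciferin-ME at its Km, 100uM, driven by an NADPH-regenerating system for 60 min at room temperature.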

[3] = Stat Signaling Pathway (AID 446; active means well fitted curve in either direction with a large enough effect, not every such curve was filed as active;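 further: ME-180 cervical cancer cells given 40 pM IL-6 alongside compound; SIE-controlled beta-lactamase reporter measured as 460/530 nm FRET emission ratio; on the % scale 0 is the no-effect control and ±100 the full control effect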); settings: ME-180 SIE beta-lactamase reporter, IL-6 stimulated, 5 h
Procedure, shortened: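 ME-180 cells carrying a SIE-driven beta-lactamase reporter are stimulated with 40 pM IL-6 for 5 h at 37C in the presence of compound. The 460/530 nm FRET substrate ratio is read after 2.5 h at RT. Data are normalised to 300 pM IL-6 and to 125 nM JAK inhibitor controls.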

[4] = target: 3',5'-cyclic-AMP phosphodiesterase 4B (Homo sapiens) (UniProt Q07343); experiment: qHTS Assay for Inhibitors of PDE-IV (AID 607; active means well fitted activation curve with a large enough effect in the main read-out, with a control signal flat, not every such curve was filed as active; further: % of control where 0% means no effect)
Sequence of 3',5'-cyclic-AMP phosphodiesterase 4B (Homo sapiens) (Q07343 whole entry, looked up): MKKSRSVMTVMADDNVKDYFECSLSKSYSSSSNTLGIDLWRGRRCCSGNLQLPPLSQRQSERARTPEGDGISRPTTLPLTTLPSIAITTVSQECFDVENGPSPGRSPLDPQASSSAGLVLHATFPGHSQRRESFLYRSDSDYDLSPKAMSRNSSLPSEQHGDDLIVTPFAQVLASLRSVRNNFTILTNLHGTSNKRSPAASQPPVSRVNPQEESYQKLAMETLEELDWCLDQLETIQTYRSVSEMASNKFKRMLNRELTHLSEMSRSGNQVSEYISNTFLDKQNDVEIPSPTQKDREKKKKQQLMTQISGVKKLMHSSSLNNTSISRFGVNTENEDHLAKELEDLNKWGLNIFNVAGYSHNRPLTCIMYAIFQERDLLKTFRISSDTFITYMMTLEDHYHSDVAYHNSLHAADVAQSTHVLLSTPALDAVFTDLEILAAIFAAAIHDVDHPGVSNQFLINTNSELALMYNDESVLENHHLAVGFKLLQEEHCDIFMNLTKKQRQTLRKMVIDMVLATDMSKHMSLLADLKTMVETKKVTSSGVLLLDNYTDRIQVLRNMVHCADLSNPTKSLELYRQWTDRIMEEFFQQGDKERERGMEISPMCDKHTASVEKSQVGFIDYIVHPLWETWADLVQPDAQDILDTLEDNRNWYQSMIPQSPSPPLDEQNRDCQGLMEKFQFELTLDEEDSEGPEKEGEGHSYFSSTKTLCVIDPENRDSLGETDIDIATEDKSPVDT
Procedure, shortened: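 HEK293 ACTOne cells with CNG channel (1000/well), endogenous PDE4; membrane potential dye, compounds up to 22.9 uM final. Fluorescence Ex 535/Em 590; RO 20-1724 (100 uM final) as reference.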

[5] = target: Guanine nucleotide-binding protein G(i) subunit alpha-1 (Homo sapiens) (UniProt P63096); experiment: qHTS Assay for Inhibitors of RGS12 GoLoco Motif Activity (Green Fluorophore) (AID 879);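 further: 0% = labeled peptide with Gαi1 and full inhibition = labeled peptide alone without protein; negative values mean loss of peptide binding seen as reduced polarization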
Sequence of Guanine nucleotide-binding protein G(i) subunit alpha-1 (Homo sapiens) (P63096 whole entry, looked up): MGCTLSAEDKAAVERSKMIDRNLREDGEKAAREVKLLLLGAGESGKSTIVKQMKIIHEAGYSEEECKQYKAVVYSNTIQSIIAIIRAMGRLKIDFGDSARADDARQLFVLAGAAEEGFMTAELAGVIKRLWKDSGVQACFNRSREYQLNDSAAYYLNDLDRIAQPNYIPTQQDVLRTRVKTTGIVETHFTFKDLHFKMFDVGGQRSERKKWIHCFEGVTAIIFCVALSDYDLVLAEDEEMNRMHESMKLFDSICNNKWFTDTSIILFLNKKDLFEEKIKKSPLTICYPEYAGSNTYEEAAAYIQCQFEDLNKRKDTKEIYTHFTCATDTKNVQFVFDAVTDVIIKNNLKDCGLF
Procedure, shortened: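 Fluorescence polarization assay: 50 nM Gαi1 with 10 nM FITC-labeled RGS12 GoLoco peptide in 10 mM Tris pH 7.5, 150 mM NaCl, 0.1 mM GDP, 0.05% NP40, 10 min at room temperature with compound.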

[6] = target: Cytochrome P450 3A4 (Homo sapiens) (UniProt P08684); experiment: qHTS Assay for Activators of Cytochrome P450 3A4 (AID 885); further: nearly all actives have a fitted effect of over 65% in size
Sequence of Cytochrome P450 3A4 (Homo sapiens) (P08684 whole entry, looked up): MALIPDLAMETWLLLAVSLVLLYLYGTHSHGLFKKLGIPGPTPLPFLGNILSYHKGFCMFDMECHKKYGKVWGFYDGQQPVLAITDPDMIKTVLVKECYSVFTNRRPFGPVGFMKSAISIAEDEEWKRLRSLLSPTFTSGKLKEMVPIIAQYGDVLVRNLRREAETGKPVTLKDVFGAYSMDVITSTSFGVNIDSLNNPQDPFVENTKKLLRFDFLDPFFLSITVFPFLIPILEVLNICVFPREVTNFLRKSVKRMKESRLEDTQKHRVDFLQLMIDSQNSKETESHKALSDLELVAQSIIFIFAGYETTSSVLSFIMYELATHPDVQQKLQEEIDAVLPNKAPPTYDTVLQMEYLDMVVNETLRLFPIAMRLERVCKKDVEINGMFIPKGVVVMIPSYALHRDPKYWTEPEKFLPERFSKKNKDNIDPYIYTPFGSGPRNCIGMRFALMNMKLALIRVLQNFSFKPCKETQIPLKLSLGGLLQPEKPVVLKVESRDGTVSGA
Procedure, shortened: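 Human CYP3A4 (20 nM) with Luciferin-PPXE at 25 uM (its KM) in 200 mM KPO4; 10 min compound preincubation, then NADPH regeneration and 60 min reaction at RT. Luciferin read by luminescence; normalized to 57 uM ketoconazole full inhibition.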

[7] = qHTS Assay for Identification of Small Molecule Agonists for Thrombopoietin (TPO) Signaling Pathway (AID 917); further: on the % scale 0 is the no-effect control and ±100 the full control effect
Procedure, shortened: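 Activators of TPO signaling were sought in murine Ba/F3 cells transfected with the human receptor, using a luciferase gene driven by the Glycoprotein IIb promoter; 24-hr compound exposure at 37 C alongside 26 pM TPO, in IL-3-free medium.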

[8] = target: Pyruvate kinase (Leishmania mexicana) (UniProt Q27686); experiment: qHTS Validation Assay for Inhibitors of Leishmania Mexicana Pyruvate Kinase (AID 945);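 further: 0% = DMSO only neutral control wells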
Sequence of Pyruvate kinase (Leishmania mexicana) (Q27686 2-499 E452W): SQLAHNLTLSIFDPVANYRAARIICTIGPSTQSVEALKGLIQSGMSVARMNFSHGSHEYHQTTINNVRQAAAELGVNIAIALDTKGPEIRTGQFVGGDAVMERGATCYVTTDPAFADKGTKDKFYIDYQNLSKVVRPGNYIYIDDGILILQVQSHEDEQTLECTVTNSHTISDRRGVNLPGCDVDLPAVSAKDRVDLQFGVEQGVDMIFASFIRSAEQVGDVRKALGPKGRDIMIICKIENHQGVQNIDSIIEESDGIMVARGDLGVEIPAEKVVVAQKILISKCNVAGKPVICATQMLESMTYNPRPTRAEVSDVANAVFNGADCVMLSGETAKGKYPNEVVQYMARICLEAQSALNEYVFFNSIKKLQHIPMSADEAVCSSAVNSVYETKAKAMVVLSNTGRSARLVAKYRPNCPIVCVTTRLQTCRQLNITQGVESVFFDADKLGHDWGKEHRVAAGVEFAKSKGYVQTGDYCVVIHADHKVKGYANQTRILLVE
Procedure, shortened: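 Mutant LmPYK (E451W), 0.2 nM, plus 0.5 mM PEP and 0.1 mM ADP in 50 mM imidazole pH 7.2 containing 0.01% Tween 20 and 0.05% BSA. Incubated 1 h at room temperature; luminescence via PKLight, normalized to DMSO.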

[9] = target: Pyruvate kinase PKM (Homo sapiens) (UniProt P14618); experiment: qHTS Assay for Activators of Human Muscle Pyruvate Kinase (AID 954; active means well fitted curve in the direction sought with a large enough effect, not every such curve was filed as active;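 further: 0% = uninhibited enzyme and -100% = no enzyme or full thiadiazolimine inhibition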)
Sequence of Pyruvate kinase PKM (Homo sapiens) (P14618 whole entry, looked up): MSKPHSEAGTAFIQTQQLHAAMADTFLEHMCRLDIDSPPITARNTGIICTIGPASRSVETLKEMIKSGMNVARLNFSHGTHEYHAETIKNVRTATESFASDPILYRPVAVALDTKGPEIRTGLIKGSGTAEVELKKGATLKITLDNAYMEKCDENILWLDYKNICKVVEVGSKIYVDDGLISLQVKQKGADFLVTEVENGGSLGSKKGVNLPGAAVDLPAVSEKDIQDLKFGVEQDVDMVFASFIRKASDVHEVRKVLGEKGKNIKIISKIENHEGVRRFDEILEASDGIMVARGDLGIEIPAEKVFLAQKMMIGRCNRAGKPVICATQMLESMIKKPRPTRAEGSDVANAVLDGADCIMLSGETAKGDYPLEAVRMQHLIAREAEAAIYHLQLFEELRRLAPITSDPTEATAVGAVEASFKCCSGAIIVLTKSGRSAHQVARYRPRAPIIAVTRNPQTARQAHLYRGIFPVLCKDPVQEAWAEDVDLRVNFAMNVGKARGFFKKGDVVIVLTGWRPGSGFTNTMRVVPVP
Procedure, shortened: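 Purified human PKM2 (0.1 nM) with 0.5 mM PEP (Km) and 0.1 mM ADP in 50 mM imidazole pH 7.2, KCl, MgCl2, 1 h at room temperature; ATP formed read by coupled luciferase luminescence. Normalized to no-enzyme/110 uM thiadiazolimine inhibition; 0.3 nM enzyme column for activation.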

[10] = target: Alpha-galactosidase A (Homo sapiens) (UniProt P06280); experiment: Counterscreen for Glucocerebrosidase Inhibitors: qHTS Assay for Human alpha-Galactosidase at pH 4.5 (AID 992); further: 0% is about no effect
Sequence of Alpha-galactosidase A (Homo sapiens) (P06280 whole entry, looked up): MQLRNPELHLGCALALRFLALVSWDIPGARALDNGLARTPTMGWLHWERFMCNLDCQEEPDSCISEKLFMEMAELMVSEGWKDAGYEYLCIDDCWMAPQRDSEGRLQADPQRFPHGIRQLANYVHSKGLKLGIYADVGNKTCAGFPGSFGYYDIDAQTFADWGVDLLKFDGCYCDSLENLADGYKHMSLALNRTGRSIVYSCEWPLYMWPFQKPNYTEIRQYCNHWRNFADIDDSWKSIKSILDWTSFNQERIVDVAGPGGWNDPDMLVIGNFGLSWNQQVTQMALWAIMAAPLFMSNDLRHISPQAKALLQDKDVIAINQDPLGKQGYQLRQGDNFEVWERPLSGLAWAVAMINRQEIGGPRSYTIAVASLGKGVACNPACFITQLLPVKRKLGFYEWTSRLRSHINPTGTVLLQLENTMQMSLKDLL
Procedure, shortened: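 Human enzyme (2 nM) with 80 uM 4-methylumbelliferyl alpha-D-galactopyranoside in 50 mM citric acid, 0.005% Tween-20, pH 4.5, 20 min at room temperature. Compounds 0.7 nM–77 uM; fluorescence Ex 365/Em 440 after pH 10 stop; AC50 from Hill fits.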

[11] = target: alpha-glucosidase (Oryza sativa, rice) (UniProt Q653V4); experiment: Counterscreen for Glucocerebrosidase Inhibitors: qHTS Assay for Rice alpha-Glucosidase at pH 5.0 (AID 997);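 further: 0% = full activity with enzyme and -100% = basal without enzyme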
Procedure, shortened: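 Rice alpha-glucosidase (4 nM final) with 400 uM 4-methylumbelliferyl-alpha-D-glucopyranoside in citrate buffer pH 5.0, 20 min at room temperature, stopped at pH 10; fluorescence 365/440 nm, compounds 0.7 nM–77 uM, AC50 from Hill fits.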

[12] = qHTS Assay for Lipid Storage Modulators (AID 1519; calls by dose curve); settings: Drosophila S3 cells, BODIPY lipid droplet/cell ratio, laser cytometry, cells loaded with oleic acid
Procedure, shortened: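 Cells seeded at 5,000 per well were treated with compounds over a concentration series and loaded with oleic acid (400 uM, as added). Lipid droplet fluorescence (488 nm excitation, 500-530 nm channel) was read by laser-scanning cytometry and normalized to 20 uM Triacsin C.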

[13] = target: Ubiquitin carboxyl-terminal hydrolase 1 (Homo sapiens) (UniProt O94782); experiment: Inhibitors of USP1/UAF1: Pilot qHTS (AID 504865);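 further: rhodamine fluorescence freed from ubiquitin-rhodamine substrate followed over time; top concentration of the series differs between compounds; on the % scale 0 is the no-effect control and ±100 the full control effect; nearly all actives have a fitted effect of over 35% in size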
Procedure, shortened: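 1nM USP1/UAF1 + cpd, 15 min RT; start w/ Ub-Rho 150nM final; kinetic FL 480/540 nm, 6 reads q60 s. Buffer 50mM HEPES pH 7.8, 0.5mM EDTA, 1mM TCEP, 0.01% Tween-20, 0.1 mg/ml BSA.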

[14] = target: DNA dC->dU-editing enzyme APOBEC-3G (Homo sapiens) (UniProt Q9HC16); experiment: qHTS for inhibitors of Vif-A3G interactions: Validation (AID 588379); further: 0% is about no effect
Sequence of DNA dC->dU-editing enzyme APOBEC-3G (Homo sapiens) (Q9HC16 whole entry, looked up): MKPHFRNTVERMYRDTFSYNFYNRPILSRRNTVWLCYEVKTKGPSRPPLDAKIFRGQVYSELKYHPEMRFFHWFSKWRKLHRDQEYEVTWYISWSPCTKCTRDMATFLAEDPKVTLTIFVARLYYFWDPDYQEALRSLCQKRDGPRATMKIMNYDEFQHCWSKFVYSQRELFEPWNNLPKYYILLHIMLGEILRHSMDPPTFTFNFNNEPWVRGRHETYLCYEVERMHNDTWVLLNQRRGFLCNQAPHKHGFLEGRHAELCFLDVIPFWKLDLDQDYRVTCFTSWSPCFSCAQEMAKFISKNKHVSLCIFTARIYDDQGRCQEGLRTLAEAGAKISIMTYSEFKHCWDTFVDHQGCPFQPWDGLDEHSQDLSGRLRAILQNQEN
Procedure, shortened: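 HeLa cells stably expressing Vif and A3G-eYFP, 700 cells/well, incubated overnight at 37 deg C, then exposed to compound overnight at 37 deg C. Inhibition of Vif-mediated degradation read as increased yellow fluorescence (Ex 488/Em 500-530) by laser-scanning cytometry.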

[15] = system: Zika virus NS2B-NS3 protease; experiment: Primary screen GU AMC qHTS for Zika virus inhibitors (AID 1347154);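 further: 0% = no-inhibitor control and -100% = no-enzyme control; nearly all actives have a fitted effect of over 70% in size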
Procedure, shortened: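 Fluorogenic AMC-substrate cleavage by noncovalent NS2B-NS3 protease complex (25 nM, pH 8.0 Tris buffer with Tween 20) followed for 15 minutes at room temperature (~20% conversion). Percent inhibition from ex340/em450 signal change, fitted by 4-parameter Hill equation.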

[16] = Primary qHTS for small molecule stabilizers of the endoplasmic reticulum resident proteome: Secreted ER Calcium Modulated Protein (SERCaMP) assay (AID 1508630); further: on the % scale 0 is the no-effect control and ±100 the full control effect
Procedure, shortened: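 GLuc-SERCaMP-expressing SH-SY5Y cells, pretreated 16 h with compound, are challenged with thapsigargin to empty ER calcium stores; after 4 h, coelenterazine is added directly to the medium and luminescence is imaged.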

[17] = target: Mitogen-activated protein kinase 10 (Mus musculus) (UniProt Q61831); experiment: JNK3 AlphaScreen Assay (AID 530; active means well fitted curve in either direction with a large enough effect, not every such curve was filed as active)
Procedure, shortened: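 Room-temperature AlphaScreen kinase assay; pre-activated HepG2 lysate as JNK3 source, biotin-GST-cJun(1-79) substrate, 10 uM ATP, compound 15 min preincubation.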

[18] = NFAT Signaling Pathway (AID 444; active means well fitted curve in either direction with a large enough effect, not every such curve was filed as active); settings: Jurkat NFAT-bla M1, carbachol, beta-lactamase ratio, 5 h; at 38 µM (top of the series)
Procedure, shortened: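 Read-out: CCF4 FRET ratio (460 nm/530 nm) after 1 h RT dye loading, used for %activity and AC50 from titration series. Cells: Jurkat NFAT-β-lactamase/M1 line, treated with compound plus 1 uM carbachol for 5 h, 37 °C.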

[19] = target: Glucocorticoid receptor (Homo sapiens) (UniProt P04150); experiment: GR-GFP Redistribution (AID 450;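 active means compounds whose dose series gives a full or clear partial fitted curve of increased nuclear translocation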; further: potency means the concentration at half of the fitted maximal effect); settings: U2OS GR-GFP nuclear translocation, laser cytometry, 2 h
Sequence of Glucocorticoid receptor (Homo sapiens) (P04150 whole entry, looked up, the tested form may be a part): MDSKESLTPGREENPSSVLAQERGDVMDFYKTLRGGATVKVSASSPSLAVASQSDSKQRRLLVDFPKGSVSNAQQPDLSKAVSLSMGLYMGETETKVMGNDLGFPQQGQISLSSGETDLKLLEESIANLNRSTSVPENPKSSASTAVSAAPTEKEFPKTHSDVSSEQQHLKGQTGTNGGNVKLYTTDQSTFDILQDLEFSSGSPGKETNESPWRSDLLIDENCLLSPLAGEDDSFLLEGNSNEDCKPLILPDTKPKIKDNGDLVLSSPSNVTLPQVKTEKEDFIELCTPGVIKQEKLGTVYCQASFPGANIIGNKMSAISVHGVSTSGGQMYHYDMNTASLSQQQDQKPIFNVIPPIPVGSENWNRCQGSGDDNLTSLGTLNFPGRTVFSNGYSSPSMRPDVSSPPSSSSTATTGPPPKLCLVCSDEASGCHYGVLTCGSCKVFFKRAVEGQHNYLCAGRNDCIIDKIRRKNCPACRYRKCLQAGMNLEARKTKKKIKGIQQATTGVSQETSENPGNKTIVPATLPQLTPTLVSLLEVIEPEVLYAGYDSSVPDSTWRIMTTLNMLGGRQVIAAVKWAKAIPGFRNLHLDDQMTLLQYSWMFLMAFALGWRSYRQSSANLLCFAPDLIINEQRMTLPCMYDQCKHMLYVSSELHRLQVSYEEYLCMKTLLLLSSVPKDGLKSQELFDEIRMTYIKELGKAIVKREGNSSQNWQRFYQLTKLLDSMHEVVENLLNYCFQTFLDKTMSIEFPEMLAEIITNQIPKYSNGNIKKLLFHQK

[20] = target: Glucocorticoid receptor (Homo sapiens) (UniProt P04150); experiment: GR-EFC Redistribution (AID 451; calls by dose curve; further: potency means the concentration at half of the fitted maximal effect); settings: CHO-K1 GR-EFC translocation, beta-gal luminescence, 2 h
Procedure, shortened: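 Translocation of GR-ED fusion to nuclear EA restores b-gal, read by luminescence after 1 h room-temperature detection. Engineered CHO-K1 biosensor cells, 1,000/well, exposed 2 h at 37 C to titrations up to 46 uM final.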

[21] = measured here: cell count channel max response
[22] = measured here: lipid channel max response

CNCC[C@H](Oc1ccccc1OC)c1ccccc1
-15.9%: max response [12, 22]
active: Potency [2] 12.6 µM and 10 µM and 15.8 µM
inactive: activity change, negative = inhibition ([1]; at 38 µM (top of the series)) 26.3% | activity, negative = inhibition ([3]; at 17.2 µM (top of the series)) -0.439% | activity, negative = inhibition ([3]; at 38 µM (top of the series)) 4.82% | Potency [4] | outcome [5] | Potency [6] | Potency [7] | Potency [8] | outcome [9] | outcome [10] | outcome [11] | activity change, negative = inhibition ([12]; at 25.7 µM (top of the series)) -2.76% | Potency [13] | Potency [14] | Potency [15] | Potency [16]
-10.8%: max response [12, 21]

CCN(Cc1ccncc1)C(=O)[C@@H](CO)c1ccccc1
-10.2%: max response [12, 21]
active: Potency [2] 15.8 µM and 10 µM
-15.1%: max response [12, 22]
inactive: activity change, negative = inhibition ([1]; at 17.2 µM (top of the series)) 5.81% | activity, negative = inhibition ([3]; at 17.2 µM (top of the series)) -6.07% | activity, negative = inhibition ([3]; at 38 µM (top of the series)) -7.02% | Potency [17] | Potency [4] | outcome [5] | Potency [6] | Potency [7] | Potency [8] | outcome [9] | outcome [10] | outcome [11] | activity change, negative = inhibition ([12]; at 25.7 µM (top of the series)) -4.57% | Potency [14] | Potency [15] | Potency [16]

N[C@]1(C(=O)O)CCc2cc(C(=O)O)ccc21
14.2%: max response [12, 21]
inactive: activity change, negative = inhibition ([1]; at 38 µM (top of the series)) 2.45% | activity change, negative = inhibition [18] 3.1% | activity, negative = inhibition ([3]; at 38 µM (top of the series)) -13% | Potency [19] > 46 µM | Potency [20] > 46 µM | Potency [17] | outcome [5] | Potency [7] | Potency [8] | outcome [9] | outcome [10] | outcome [11] | activity change, negative = inhibition ([12]; at 57.5 µM (top of the series)) 5.84% | Potency [14] | Potency [15] | Potency [16]
23.6%: max response [12, 22]

CC(=O)ON(C(C)=O)S(=O)(=O)c1ccc(Cl)cc1
-23.7%: max response [12, 22]
inactive: Potency [2] | Potency [19] > 46 µM | Potency [20] > 46 µM | Potency [17] | Potency [4] | activity change, negative = inhibition ([12]; at 57.5 µM (top of the series)) -5.19% | Potency [13] | Potency [14] | Potency [15] | Potency [16]
-20.7%: max response [12, 21]
